esBAF inh = blocks esBAF chromatin remodeling in mouse ES cells; hit rate 2% among 350,000; reporter increase, % at 12.5 µM; Bmi1-luciferase knock-in reporter, 24 h; 100% = twice the neutral-well signal; in the data active = activation above about 40%; inconclusive = no clear call, values can overlap the other calls;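 note: 0% = median of the plate's neutral control wells and 100% = double that signal; a rise in the Bmi1 reporter signal indicates esBAF inhibition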
HSF1 inhib = HSF1 inhibition. NIH3T3-HGL HSE-luciferase, MG132-induced, luminescence 8 h; active compounds read low. hit rate 0.77% among 300,000. activity change, negative = inhibition, % at 7.5 µM (by protocol);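 active = more than half of replicate wells show activity change below -50%, luminescence cut by over half; inconclusive = some wells, but at most half, below -50%; inactive = no replicate well below -50%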;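 note: luciferase reports HSF-1 transcriptional activity via heat shock element; 0% = median of DMSO wells and -100% = zero luminescence signal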
HSF-1 act = increases HSF-1 driven luciferase reporter signal. NIH3T3-HGL HSF-1 luciferase reporter, MG132, 8 h; 100% = twice DMSO control signal. activation, % at 9 µM. hit rate 1.7% among 300,000. AID 504408;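 active = mean replicate activation of at least 50% with a set share of replicates each reaching 50%; inconclusive = only one of those two conditions met; inactive = mean below 50% and too few replicates reaching it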;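 note: 0% = median of the neutral control wells and 100% = twice that signal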
SMARCA2 activ = SMARCA2 function activation, primary screen; MG213 cells, MMTV-luciferase reporter, dexamethasone, overnight; activation, % at 9.1 µM; AID 652017; hit rate 1% among 370,000; in the data active = activation above about 7.8%;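 note: 0% = vehicle wells and 100% = reference activator wells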
Wnt act = Wnt/beta-catenin pathway activation. Wnt/beta-catenin reporter cell assay, activator, plate reader. activation, % at 9.35 µM. hit rate 1.2% among 300,000. AID 743398; in the data active = activation above about 30%, passing the limit was not always enough; inconclusive = no clear call, values can overlap the other calls;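 note: 0% = neutral control wells and 100% = positive control wells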
MITF TRPM1 HTS = MITF TRPM1 promoter activation in melanoma cells. SK-MEL-5 TRPM1-promoter luciferase, 24 h; % of positive control, neutral wells = 0. activation, % at 12.5 µM. hit rate 0.75% among 300,000. AID 588334;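 active = mean activation of at least 80% with every replicate also reaching 80%; inconclusive = mean reaches 80% but some replicate falls short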;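 note: 0% = neutral control wells and 100% = parthenolide positive control wells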
The depositor's hits bear a star; ? = inconclusive; / = no result shown. In the library only some 4.3% were active in any assay of this set; here they are far more common.

SMILES	esBAF inh	HSF1 inhib	HSF-1 act	SMARCA2 activ	Wnt act	MITF TRPM1 HTS
NS(=O)(=O)c1ccc(CCNC(=O)c2cccc3ccccc23)cc1	-1	6	2	-2	-2	-1
C[C@H]1CN([C@@H](C)CO)C(=O)Cc2cc(NC(=O)Nc3ccccc3)ccc2O[C@@H]1CN(C)S(=O)(=O)c1ccc(F)cc1	3	/	/	/	/	/
CC(C)(Oc1ccc(Cl)cc1)C(=O)Nc1ccc2oc(=O)ccc2c1	-12	7	-7	0	-2	-8
C[C@@H]1CN([C@@H](C)CO)C(=O)c2cc(NC(=O)CCC(F)(F)F)ccc2O[C@@H](C)CCCCO[C@H]1CN(C)S(=O)(=O)c1cn(C)cn1	3	/	/	/	/	/
CCOc1ccc2nc(SCC(=O)c3cccs3)sc2c1	90*	35	61*	7	50*	/
CCCC(=O)Nc1ccc(C(=O)COC(=O)C2CC2)cc1	39	/	/	1	48*	73
C[C@@H]1CCCCO[C@H](CN(C)C(=O)NC2CCCCC2)[C@H](C)CN([C@@H](C)CO)C(=O)c2cc(NS(C)(=O)=O)ccc2O1	2	/	/	/	/	/
CC1(C)CC(=O)c2c(O)cc(OCc3ccc([N+](=O)[O-])cc3)cc2O1	47*	58	95*	0	/	78
CC=Cc1ccc2n(c1=O)C[C@H]1[C@H](CO)[C@@H](C(=O)NC3CCC3)[C@@H]2N1C(=O)c1ccccn1 (mixture of isomers)	-5	/	/	/	/	/
Cc1c(Cl)ccc2sc(NC(=O)C3CC3)nc12	53*	-1	17	-5	7	/
Cc1cc(C(=O)CSc2nc3ccccc3[nH]2)c(C)n1CC1CCCO1 (centres undefined)	-52	-54*	-61	-9	/	-33
O=C(/C=C/c1ccccc1)c1ccccc1	23	14	19	-1	14	22
CC(=O)CCSc1ncnc2sc(-c3ccccc3)cc12	77*	3	16	7	43*	69
c1ccc(CCNc2nc(-c3ccccn3)cs2)cc1	/	32	53*	5	13	29
CC(C)(C)c1cc(C(c2cccnc2)N2CCN(CCO)CC2)cc(C(C)(C)C)c1O (centres undefined)	-7	63	76*	-1	1	-79
Cc1cc2nc(/C=C/c3nc4cc(C)c(C)cc4[nH]3)[nH]c2cc1C	6	4	-15	5	7	5
Cc1ccc(NC(=O)c2ccc(F)cc2F)cc1	-51	25	23	6	46*	60
O=C(N[C@H]1CC[C@H](CCNC(=O)c2ccccc2F)O[C@@H]1CO)c1cnccn1	-1	/	/	/	/	/
CSc1ccccc1OCc1cc(C(=O)NCCc2nc(C)cc(C)n2)no1	34	6	16	3	13	52
COC(=O)c1ccc(COc2ccc(C)c(C)c2)o1	58*	22	45	2	3	?
C[C@H]1CN([C@@H](C)CO)S(=O)(=O)c2ccc(C3=CCCCC3)cc2O[C@@H]1CN(C)C(=O)C1CC1	-1	/	/	/	/	/
CC(C)(C)c1ccc(C(=O)Nc2cccc(S(=O)(=O)NC3=NCCC3)c2)cc1	-11	/	/	4	19	55
Cc1cc(N2CCOCC2)nc2ccc(NC(=O)CCC(=O)N3CCN(c4ccc(F)cc4)CC3)cc12	13	2	15	2	4	9
COc1cc(/C=C2/C(=N)N3C(SC)=NSC3=NC2=O)ccc1OC(=O)c1ccco1	46*	4	1	3	8	22
O=C(Cc1ccccc1)c1ccc(Cl)cc1	/	3	28	0	9	46
SMILES	esBAF inh	HSF1 inhib	HSF-1 act	SMARCA2 activ	Wnt act	MITF TRPM1 HTS
CO[C@H]1CN(C)C(=O)c2cc(NS(=O)(=O)c3cn(C)cn3)ccc2OC[C@@H](C)N(Cc2cccc(F)c2)C[C@@H]1C	0	/	/	/	/	/
Cc1cccc(OCC(=O)Nc2sc3c(c2C#N)CCC3)c1	84*	18	2	-1	-2	74
Cc1ccc(C(=O)NC(=S)Nc2ccc(N3CCOCC3)cc2)c(C)c1	-2	-13	-11	7.9*	6	-8
COc1ccc(S(=O)(=O)N(C)C[C@@H]2OCc3cn(nn3)CCCC(=O)N([C@H](C)CO)C[C@@H]2C)cc1	0	/	/	/	/	/
NC(=O)[C@H]1CC2(CC(c3cccc(NC(=O)c4ccccc4)c3)=NO2)CN1C(=O)[C@H]1CCC(=O)N1 (some centres undefined)	0	1	-4	0	53*	-5
N#Cc1ccccc1OCC(=O)NC1CCCCCC1	46*	/	/	0	1	/
Cc1c(C(=O)Oc2cccc3ccccc23)cnn1-c1ccccc1	45*	-22	-23	-2	/	34
O=C(Oc1cccc2cccnc12)c1cccc(-n2cnnn2)c1	3	0	8	3	77*	9
COc1cccc(/C=N/NC(=S)NC2CC3CC2C2C=CCC32)c1O (centres undefined)	/	81	105*	1	-2	/
C[C@H](CO)N1C[C@H](C)[C@@H](CN(C)S(C)(=O)=O)Oc2ccc(NS(=O)(=O)c3ccc(F)cc3)cc2C1=O	-5	/	/	/	/	/
CCCCCCOC(=O)C1=C(C)NC(=O)NC1c1ccc(O)cc1 (centres undefined)	-2	1	19	-1	-1	-2
O=C1CC(N(O)c2ccccc2)C(=O)N1c1ccc(Cl)c(Cl)c1 (centres undefined)	/	10	22	5	-1	/
C[C@H]1CN([C@@H](C)CO)C(=O)c2cc(C#CCC3CCCC3)cnc2O[C@@H]1CN(C)S(=O)(=O)c1cccs1	3	/	/	/	/	/
Cc1cccc(C)c1NC(=O)CN(C)C(=O)c1ccc(COc2ccccc2)cc1	43*	15	32	-1	3	26
COC(=O)C[C@@H]1CC[C@@H]2[C@H](COC[C@@H](O)CN2CCC(F)(F)F)O1	-5	/	/	/	/	/
COc1cccc(NC(=O)C2Cc3ccccc3CN2C(=O)c2ccco2)c1 (centres undefined)	57*	10	10	6	4	5
O=C1CN(C(=O)c2ccc(Br)o2)C(c2ccccc2)c2cc(Cl)ccc2N1 (centres undefined)	2	16	29	-2	-2	-21
Cc1ccc(C(=O)N/C(=C\c2ccc(Br)cc2)c2nc(=S)[nH][nH]2)cc1	-10	-69*	-75	-2	-6	-12
Cc1ccc(S(=O)(=O)c2c(N)n(Cc3ccco3)c3nc4ccccc4nc23)cc1C	9	50	73*	-1	-10	/
O=C(Nc1nc(-c2ccc(Cl)s2)cs1)c1ccccc1	50*	13	19	-4	16	27
COc1ccc(NC(=O)Nc2ccccc2SC)cc1	28	10	28	3	40*	35
COc1ccc2nc(NC(=O)c3ccc([N+](=O)[O-])o3)sc2c1	36	100	132*	4	7	/
CN1CCN(C(=O)C[C@@H]2CC[C@H](NC(=O)c3ccc4c(c3)OCO4)[C@@H](CO)O2)CC1	-2	/	/	/	/	/
O=C(NC(=S)Nc1ccc(CN2CCOCC2)cc1)c1cc2ccccc2o1	/	10	23	0	13	30
Cc1ccc(-c2nc3ccccc3c(=O)o2)cc1	40	21	26	3	3	20

Assay outcomes as filed in PubChem.
